Screen size: about 5,500 compounds; about 2,000 (36%) were called active. Roughly 18% stayed inconclusive and do not appear here. Cut-off read from the data, not from the text of the source: active = normalized growth mostly below about 0.91 (no sharp cut-off); inconclusive = no clear call, values can overlap the other calls; inactive = mostly above about 0.92. The list shows a part of the results.
Assay: chemical genetic growth profiling, strain panel (AID 1159580);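 note: tested at 20 µM; growth read once vehicle control cultures reached saturation at 30 °C; 1 = growth at the plate median or of vehicle wells; lower values mean less growth of the strain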
Settings: growth OD
[1] = S. cerevisiae deletion strains, locus YAL040C, strain CLN3, stronger effect = lower value
[2] = S. cerevisiae deletion strains, locus YCL061C, strain MRC1 (second series), stronger effect = lower value
[3] = S. cerevisiae deletion strains, locus YDR150W, strain NUM1, stronger effect = lower value
[4] = S. cerevisiae deletion strains, locus YDR363W, strain ESC2, stronger effect = lower value
[5] = S. cerevisiae deletion strains, locus YER002W, strain NOP16, stronger effect = lower value
[6] = S. cerevisiae deletion strains, locus YMR263W, strain SAP30, stronger effect = lower value
[7] = S. cerevisiae deletion strains, locus YMR307W, strain GAS1, stronger effect = lower value
[8] = S. cerevisiae deletion strains, locus YNL175C, strain NOP13, stronger effect = lower value
[9] = S. cerevisiae deletion strains, locus YNL197C, strain WHI3, stronger effect = lower value
[10] = S. cerevisiae deletion strains, locus YNL224C, strain SQS1, stronger effect = lower value
[11] = S. cerevisiae deletion strains, locus YOR083W, strain WHI5 (second series), stronger effect = lower value
[12] = S. cerevisiae deletion strains, locus YPL055C, strain LGE1, stronger effect = lower value
[13] = S. cerevisiae deletion strains, locus YAL013W, strain DEP1, stronger effect = lower value
[14] = S. cerevisiae deletion strains, locus YJR075W, strain HOC1, stronger effect = lower value
[15] = S. cerevisiae deletion strains, locus YNL153C, strain GIM3, stronger effect = lower value
[16] = S. cerevisiae deletion strains, locus YNL322C, strain KRE1, stronger effect = lower value
[17] = S. cerevisiae deletion strains, locus YPL241C, strain CIN2, stronger effect = lower value

Measured: normalized growth

CNC(=O)c1cc2c(cn1)[nH]c1ccccc12
inactive: [1] 1.01 | [2] 1.01 | [3] 1 | [4] 1.01 | [5] 0.995 | S. cerevisiae deletion strains, locus YGR229C, strain SMI1, stronger effect = lower value 1.05 | [6] 1 | [7] 0.997 | S. cerevisiae deletion strains, locus YNL128W, strain TEP1, stronger effect = lower value 0.97 | [8] 0.986 | [9] 0.983 | [10] 0.989 | [11] 0.993 | [12] 1.02

C=CC1CN2CCC1CC2C(OC(C)=O)c1ccnc2ccc(OC)cc12 (configuration not stated)
inactive: [13] 1.01 | S. cerevisiae deletion strains, locus YBR229C, strain ROT2, stronger effect = lower value 0.993 | S. cerevisiae deletion strains, locus YDL101C, strain DUN1, stronger effect = lower value 1 | [3] 1.02 | S. cerevisiae deletion strains, locus YEL061C, strain CIN8, stronger effect = lower value 0.957 | S. cerevisiae deletion strains, locus YGR078C, strain PAC10, stronger effect = lower value 1 | S. cerevisiae deletion strains, locus YHR030C, strain SLT2, stronger effect = lower value 1.06 | S. cerevisiae deletion strains, locus YHR087W, strain rtc3, stronger effect = lower value 0.95 | S. cerevisiae deletion strains, locus YJL187C, strain SWE1, stronger effect = lower value 1.01 | S. cerevisiae deletion strains, locus YJR043C, strain POL32, stronger effect = lower value 1 | [14] 0.997 | S. cerevisiae deletion strains, locus YKL190W, strain CNB1, stronger effect = lower value 0.982 | S. cerevisiae deletion strains, locus YLR039C, strain RIC1, stronger effect = lower value 1.06 | S. cerevisiae deletion strains, locus YLR058C, strain SHM2 (second series), stronger effect = lower value 1 | S. cerevisiae deletion strains, locus YLR085C, strain ARP6, stronger effect = lower value 0.975 | S. cerevisiae deletion strains, locus YLR262C, strain YPT6, stronger effect = lower value 1.06 | S. cerevisiae deletion strains, locus YML094W, strain GIM5, stronger effect = lower value 0.997 | S. cerevisiae deletion strains, locus YMR219W, strain ESC1, stronger effect = lower value 1 | [6] 0.984 | [7] 0.916 | [15] 1.02 | S. cerevisiae deletion strains, locus YNL298W, strain CLA4 (second series), stronger effect = lower value 0.967 | [16] 1 | S. cerevisiae deletion strains, locus YNR030W, strain Alg12, stronger effect = lower value 0.998 | [12] 0.999 | [17] 1 | S. cerevisiae deletion strains, locus YPR135W, strain CTF4, stronger effect = lower value 1 | S. cerevisiae strains, strain wild type, stronger effect = lower value 0.974

CNCCC(Oc1ccccc1OC)c1ccccc1 (configuration not stated)
inactive: [13] 0.996 | [1] 1.01 | [2] 1 | [3] 1.01 | [4] 1 | [5] 1 | [14] 1.01 | [15] 1.03 | [8] 1 | [9] 1.01 | [10] 1.01 | [16] 1 | [11] 1.03 | [12] 1.02 | [17] 0.996

From PubChem BioAssay AID1159580 (chemical genetic matrix, 2015)
